According to PubChem BioAssay (EPA / NIEHS):
Results filed as inconclusive are left out. Active and inactive are the calls of the source. Rule for the calls, unless noted: active = hit-call score of the fitted dose curve at least 0.9, where 1 is the maximum; inconclusive = response in the unintended direction; inactive = score below 0.9.

Experiments:
[1] = ATG_TAL_CIS: Attagene CIS-FACTORIAL HepG2 Assay for human TAL Basal Promoter (AID 2282966; active = hit-call score of the fitted dose curve at least 0.9, where 1 is the maximum; inactive = score below 0.9;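 note: background control endpoint measuring basal TAL promoter reporter mRNA not a specific factor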); conditions: HepG2 Attagene cis-factorial TAL promoter reporter; actives raise or lower the signal
Summary of the method: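 In this cell-based multiplex, HepG2 liver cells bearing cis-promoter reporter constructs are dosed for 24 hours. Total RNA is reverse-transcribed and amplified, labelled fragments are sized by capillary electrophoresis, and signal changes are fitted bidirectionally versus DMSO.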

[2] = ATG_TGFb_CIS: Attagene CIS-FACTORIAL HepG2 Assay for human Transforming Growth Factor (TGF) (AID 2282967; active = hit-call score of the fitted dose curve at least 0.9, where 1 is the maximum; inactive = score below 0.9); conditions: HepG2 Attagene CIS TGFb reporter, mRNA transcription; actives raise or lower the signal
Summary of the method: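 Readout: fluorescently labeled reporter cDNA fragments resolved by capillary electrophoresis after RT-PCR. Transfected HepG2 cells dosed for 24 h; endogenous TF activity at TGFB1-linked cis element; gain or loss fitted relative to DMSO.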

[3] = ATG_VDRE_CIS: Attagene CIS-FACTORIAL HepG2 Assay for human Vitamin D Receptor Element (VDRE) (AID 2282968; active = hit-call score of the fitted dose curve at least 0.9, where 1 is the maximum; inactive = score below 0.9); conditions: HepG2 VDRE cis-reporter transcription, actives raise or lower the signal
Summary of the method: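 Cell-based multiplexed reporter format in human liver HepG2 cells, 24 h post-dose. Fluorescence from capillary electrophoresis of reporter cDNA gives the signal, with DMSO as negative control and baseline.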

[4] = biological target: Steroid hormone receptor ERR1 (Homo sapiens) (UniProt P11474); assay: ATG_ERRa_TRANS: Attagene TRANS-FACTORIAL HepG2 Assay for human Estrogen-Related Receptor alpha (ERRa) (AID 2282971); conditions: HepG2 Attagene TRANS reporter, ERRa transactivation
Sequence of Steroid hormone receptor ERR1 (Homo sapiens) (P11474 whole entry, looked up, the tested form may be a part): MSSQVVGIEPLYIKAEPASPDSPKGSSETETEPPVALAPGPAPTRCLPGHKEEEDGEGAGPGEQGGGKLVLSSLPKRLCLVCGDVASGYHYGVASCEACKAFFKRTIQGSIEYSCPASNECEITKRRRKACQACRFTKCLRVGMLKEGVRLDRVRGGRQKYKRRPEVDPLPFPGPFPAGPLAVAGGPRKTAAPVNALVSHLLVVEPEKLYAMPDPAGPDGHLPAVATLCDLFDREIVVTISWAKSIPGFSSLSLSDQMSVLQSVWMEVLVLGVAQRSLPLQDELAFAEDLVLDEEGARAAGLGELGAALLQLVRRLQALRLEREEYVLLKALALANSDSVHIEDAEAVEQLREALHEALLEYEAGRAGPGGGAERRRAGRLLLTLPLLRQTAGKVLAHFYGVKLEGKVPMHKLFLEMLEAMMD
Summary of the method: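 Transfected HepG2, 24 h dosing, ERRa-Gal4 chimera driving GAL4-UAS reporter. Readout: reporter mRNA via RT-PCR plus capillary electrophoresis (fluorescence). Positive direction vs DMSO control.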

[5] = biological target: X-box-binding protein 1 (Homo sapiens) (UniProt P17861); assay: ATG_Xbp1_CIS: Attagene CIS-FACTORIAL HepG2 Assay for human X-box Binding Protein 1 (XBP1) (AID 2282972; active = hit-call score of the fitted dose curve at least 0.9, where 1 is the maximum; inactive = score below 0.9); conditions: HepG2 XBP1 cis-element reporter, Attagene multiplex; actives raise or lower the signal
Sequence of X-box-binding protein 1 (Homo sapiens) (P17861 whole entry, looked up): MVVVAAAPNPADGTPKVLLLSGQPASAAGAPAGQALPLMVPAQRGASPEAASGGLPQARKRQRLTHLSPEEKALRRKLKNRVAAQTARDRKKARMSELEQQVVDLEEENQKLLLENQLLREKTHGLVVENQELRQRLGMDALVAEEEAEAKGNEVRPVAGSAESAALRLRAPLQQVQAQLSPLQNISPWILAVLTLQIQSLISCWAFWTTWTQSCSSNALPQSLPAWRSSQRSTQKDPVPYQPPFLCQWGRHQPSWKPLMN
Summary of the method: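 HepG2, transient MRTU transfection (cis-promoter driven), 24 h compound exposure. Total RNA → oligo(dT) RT → PCR → 6-FAM labeling → HpaI cut → CE. Bidirectional fit vs DMSO.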

[6] = biological target: Glucocorticoid receptor (Homo sapiens) (UniProt P04150); assay: ATG_GR_TRANS: Attagene TRANS-FACTORIAL HepG2 Assay for human Glucocorticoid Receptor (GR) (AID 2282978); conditions: HepG2 Attagene TRANS GR reporter, mRNA transcription;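 note: activators score as hits since higher reporter transcript over DMSO is fitted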
Sequence of Glucocorticoid receptor (Homo sapiens) (P04150 whole entry, looked up, the tested form may be a part): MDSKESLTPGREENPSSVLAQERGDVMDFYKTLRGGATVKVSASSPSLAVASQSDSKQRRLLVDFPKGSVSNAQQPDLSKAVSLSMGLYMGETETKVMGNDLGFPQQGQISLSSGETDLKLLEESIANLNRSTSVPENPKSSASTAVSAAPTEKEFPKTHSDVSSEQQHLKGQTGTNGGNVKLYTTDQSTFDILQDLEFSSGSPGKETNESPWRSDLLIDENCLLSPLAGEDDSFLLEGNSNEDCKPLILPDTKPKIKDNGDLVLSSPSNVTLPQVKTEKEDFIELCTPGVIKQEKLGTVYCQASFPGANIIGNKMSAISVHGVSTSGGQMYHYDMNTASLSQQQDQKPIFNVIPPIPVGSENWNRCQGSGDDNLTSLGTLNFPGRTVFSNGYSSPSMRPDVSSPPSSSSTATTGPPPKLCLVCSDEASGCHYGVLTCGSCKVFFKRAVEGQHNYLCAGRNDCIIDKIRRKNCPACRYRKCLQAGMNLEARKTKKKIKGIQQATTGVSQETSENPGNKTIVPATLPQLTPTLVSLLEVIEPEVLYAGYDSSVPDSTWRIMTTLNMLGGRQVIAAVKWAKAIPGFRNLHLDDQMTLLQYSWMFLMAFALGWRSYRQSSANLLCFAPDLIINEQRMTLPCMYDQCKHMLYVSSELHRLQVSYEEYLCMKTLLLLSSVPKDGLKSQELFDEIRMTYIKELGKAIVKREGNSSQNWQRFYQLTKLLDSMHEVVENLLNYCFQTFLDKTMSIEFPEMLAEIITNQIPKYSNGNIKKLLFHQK
Summary of the method: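 HepG2 cells transiently transfected with multiplexed reporter units in which chimeric NR-GAL4 proteins drive GAL4-UAS reporters; 24 h compound exposure. Reporter mRNA measured by RT-PCR, 6-FAM labelling, HpaI digestion and capillary electrophoresis; gain-of-signal fitted versus DMSO.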

[7] = biological target: Bile acid receptor (Homo sapiens) (UniProt Q96RI1); assay: ATG_FXR_TRANS: Attagene TRANS-FACTORIAL HepG2 Assay for Farnesoid X Receptor (FXR) (AID 2282979); conditions: HepG2 Attagene TRANS FXR-GAL4 reporter transcription;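 note: hits raise reporter mRNA above DMSO so AC50 marks FXR activation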
Sequence of Bile acid receptor (Homo sapiens) (Q96RI1 whole entry, looked up, the tested form may be a part): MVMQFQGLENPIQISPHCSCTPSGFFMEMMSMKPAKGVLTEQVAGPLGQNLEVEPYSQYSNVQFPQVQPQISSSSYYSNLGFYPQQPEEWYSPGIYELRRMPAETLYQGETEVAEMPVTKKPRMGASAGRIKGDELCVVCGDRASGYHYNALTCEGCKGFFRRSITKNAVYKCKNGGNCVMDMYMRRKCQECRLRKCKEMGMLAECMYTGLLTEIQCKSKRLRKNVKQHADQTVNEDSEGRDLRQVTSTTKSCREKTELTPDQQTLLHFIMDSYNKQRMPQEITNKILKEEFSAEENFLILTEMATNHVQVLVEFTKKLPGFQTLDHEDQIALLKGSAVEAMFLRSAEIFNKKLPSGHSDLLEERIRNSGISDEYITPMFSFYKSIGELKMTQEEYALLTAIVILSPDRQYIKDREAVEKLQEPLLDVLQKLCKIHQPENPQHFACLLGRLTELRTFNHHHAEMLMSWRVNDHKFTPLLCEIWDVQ
Summary of the method: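 Read-out: fluorescent reporter transcripts quantified by capillary electrophoresis after RT-PCR of total RNA. Source cells were HepG2 transiently carrying chimeric NR-GAL4 plus GAL4-UAS reporter units, dosed 24 h. Activity fitted upward relative to DMSO baseline.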

[8] = biological target: Hepatocyte nuclear factor 4-alpha (Homo sapiens) (UniProt P41235); assay: ATG_HNF4a_TRANS: Attagene TRANS-FACTORIAL HepG2 Assay for human Hepatocyte Nuclear Factor 4 alpha (HNF4a) (AID 2282982); conditions: HepG2 HNF4a transactivation reporter, mRNA readout
Sequence of Hepatocyte nuclear factor 4-alpha (Homo sapiens) (P41235 whole entry, looked up, the tested form may be a part): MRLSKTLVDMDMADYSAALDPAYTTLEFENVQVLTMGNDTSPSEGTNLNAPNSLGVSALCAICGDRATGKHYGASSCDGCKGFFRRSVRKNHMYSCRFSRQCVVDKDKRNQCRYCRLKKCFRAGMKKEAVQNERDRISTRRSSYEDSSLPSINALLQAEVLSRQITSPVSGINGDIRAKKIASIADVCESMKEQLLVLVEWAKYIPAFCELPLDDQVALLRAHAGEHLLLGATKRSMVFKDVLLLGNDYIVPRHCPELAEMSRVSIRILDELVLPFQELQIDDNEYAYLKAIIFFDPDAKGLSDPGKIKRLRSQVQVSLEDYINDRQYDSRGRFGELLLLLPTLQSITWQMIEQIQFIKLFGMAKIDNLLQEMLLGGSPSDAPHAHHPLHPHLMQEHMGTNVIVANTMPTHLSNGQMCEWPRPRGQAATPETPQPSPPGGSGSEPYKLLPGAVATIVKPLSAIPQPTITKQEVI
Summary of the method: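 Gain-of-signal mRNA induction, relative to DMSO vehicle, was read after 24 h compound treatment of HepG2 cells bearing transfected GAL4-UAS reporters. Detection used RT-PCR, 6-FAM primer extension and capillary electrophoresis.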

[9] = ATG_M_06_TRANS: Attagene TRANS-FACTORIAL HepG2 Assay for M06 Transcription Factor (Internal Marker) (AID 2282983); conditions: HepG2 Attagene TRANS M06 internal marker reporter
Summary of the method: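 After a 24 h chemical treatment of transfected HepG2, RNA underwent DNase I treatment, reverse transcription and reporter-specific PCR; labelled, HpaI-digested products were sized by capillary electrophoresis. Signal increase relative to DMSO defined activity.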

[10] = biological target: Oxysterols receptor LXR-alpha (Homo sapiens) (UniProt Q13133); assay: ATG_LXRa_TRANS: Attagene TRANS-FACTORIAL HepG2 Assay for human Liver X Receptor alpha (LXRa) (AID 2282980); conditions: HepG2 Attagene TRANS reporter, LXRa transactivation
Summary of the method: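 Read-out: reporter transcript levels by RT-PCR plus capillary electrophoresis, fluorescence intensity. Transiently transfected HepG2, exogenous NR-GAL4 chimera, GAL4-UAS reporters; 24 h compound exposure. Activity = increase over DMSO negative control.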

[11] = biological target: Estrogen receptor (Homo sapiens) (UniProt P03372); assay: ATG_ERa_TRANS: Attagene TRANS-FACTORIAL HepG2 Assay for human Estrogen Receptor alpha (ERa) (AID 2282970); conditions: HepG2 Attagene TRANS ERa GAL4 reporter, mRNA
Sequence of Estrogen receptor (Homo sapiens) (P03372 whole entry, looked up, the tested form may be a part): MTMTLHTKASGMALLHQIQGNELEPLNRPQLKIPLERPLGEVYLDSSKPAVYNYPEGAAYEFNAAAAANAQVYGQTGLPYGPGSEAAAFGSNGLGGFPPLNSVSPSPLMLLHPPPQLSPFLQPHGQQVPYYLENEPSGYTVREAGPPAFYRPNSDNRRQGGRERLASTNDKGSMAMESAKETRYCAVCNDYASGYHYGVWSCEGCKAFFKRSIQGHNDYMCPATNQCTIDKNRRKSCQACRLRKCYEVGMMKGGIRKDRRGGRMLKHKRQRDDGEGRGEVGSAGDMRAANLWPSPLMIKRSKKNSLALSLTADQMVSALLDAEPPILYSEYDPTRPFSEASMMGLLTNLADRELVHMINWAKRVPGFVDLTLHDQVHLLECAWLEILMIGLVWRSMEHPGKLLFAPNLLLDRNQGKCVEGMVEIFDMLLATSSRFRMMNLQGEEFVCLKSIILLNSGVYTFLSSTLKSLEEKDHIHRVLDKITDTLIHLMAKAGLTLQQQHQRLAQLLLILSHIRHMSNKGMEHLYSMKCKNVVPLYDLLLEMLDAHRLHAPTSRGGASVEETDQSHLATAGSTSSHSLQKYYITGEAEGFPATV
Summary of the method: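 After 24 h of compound treatment, RNA from HepG2 cells bearing transfected GAL4-UAS reporter constructs is converted to cDNA, amplified and fluorescently labelled. Capillary electrophoresis resolves the ERa-linked reporter; DMSO serves as negative control.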

[12] = ATG_M_19_TRANS: Attagene TRANS-FACTORIAL HepG2 Assay for M19 Transcription Factor (Internal Marker) (AID 2282974); conditions: HepG2 Attagene TRANS-FACTORIAL M19 internal marker reporter
Summary of the method: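 HepG2 cells transiently transfected with multiple GAL4-UAS reporter transcription units were exposed to chemicals for 24 h. Reporter mRNA was read by RT-PCR, 6-FAM primer extension, HpaI digestion and capillary electrophoresis; gain of signal fitted relative to DMSO.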

[13] = ATG_GAL4_TRANS: Attagene TRANS-FACTORIAL HepG2 Assay for GAL4 (Internal Marker) (AID 2282976); conditions: HepG2 Attagene TRANS GAL4 internal marker reporter
Summary of the method: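 RT-PCR/capillary electrophoresis readout of reporter mRNA. HepG2, transient MRTU transfection (GAL4-UAS reporters), 24 h compound exposure. Background-control endpoint, positive direction vs DMSO baseline.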

[14] = biological target: Estrogen-related receptor gamma (Homo sapiens) (UniProt P62508); assay: ATG_ERRg_TRANS: Attagene TRANS-FACTORIAL HepG2 Assay for human Estrogen-Related Receptor gamma (ERRg) (AID 2282977); conditions: HepG2 Attagene TRANS reporter, ERRg transactivation;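 note: hits increase reporter signal over DMSO so potencies reflect activators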
Summary of the method: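 HepG2 cells transiently transfected with multiplexed GAL4-UAS reporter units and chimeric NR-Gal4 constructs were exposed to test chemicals for 24 h. Reporter mRNA was measured by RT-PCR, 6-FAM primer extension, HpaI digestion and capillary electrophoresis; gain-of-signal versus DMSO.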

[15] = biological target: Nuclear receptor subfamily 4 group A member 2 (Homo sapiens) (UniProt P43354); assay: ATG_NURR1_TRANS: Attagene TRANS-FACTORIAL HepG2 Assay for human Nuclear Receptor Related Protein 1 (NURR1) (AID 2282985); conditions: HepG2 Attagene TRANS reporter, mRNA readout
Sequence of Nuclear receptor subfamily 4 group A member 2 (Homo sapiens) (P43354 whole entry, looked up): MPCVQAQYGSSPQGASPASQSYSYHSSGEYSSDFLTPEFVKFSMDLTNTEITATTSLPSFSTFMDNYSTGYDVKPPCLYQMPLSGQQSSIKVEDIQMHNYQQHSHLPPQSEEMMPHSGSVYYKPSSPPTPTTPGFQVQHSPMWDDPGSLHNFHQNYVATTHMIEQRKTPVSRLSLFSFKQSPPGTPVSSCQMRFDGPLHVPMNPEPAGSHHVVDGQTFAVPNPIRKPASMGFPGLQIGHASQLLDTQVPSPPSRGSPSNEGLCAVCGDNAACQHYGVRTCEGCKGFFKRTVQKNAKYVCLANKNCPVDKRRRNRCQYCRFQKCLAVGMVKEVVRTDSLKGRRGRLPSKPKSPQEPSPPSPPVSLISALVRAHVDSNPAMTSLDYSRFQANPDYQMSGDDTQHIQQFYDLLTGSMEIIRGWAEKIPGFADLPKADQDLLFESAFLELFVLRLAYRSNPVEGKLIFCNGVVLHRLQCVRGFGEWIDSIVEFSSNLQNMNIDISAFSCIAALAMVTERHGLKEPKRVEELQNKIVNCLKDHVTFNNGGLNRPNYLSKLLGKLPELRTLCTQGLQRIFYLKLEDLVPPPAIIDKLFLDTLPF
Summary of the method: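 HepG2 / transient MRTU transfection / 24 h compound exposure / RT-PCR + CE fluorescence of reporter mRNA / gain-of-signal vs DMSO.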

[16] = biological target: Transcriptional activator Myb (Homo sapiens) (UniProt P10242); assay: ATG_Myb_CIS: Attagene CIS-FACTORIAL HepG2 Assay for human Myeloblastosis (Myb) Proto-Oncogene Transcription Factor (AID 2282986; active = hit-call score of the fitted dose curve at least 0.9, where 1 is the maximum; inactive = score below 0.9); conditions: HepG2 Attagene CIS-FACTORIAL Myb reporter transcription; actives raise or lower the signal
Sequence of Transcriptional activator Myb (Homo sapiens) (P10242 whole entry, looked up): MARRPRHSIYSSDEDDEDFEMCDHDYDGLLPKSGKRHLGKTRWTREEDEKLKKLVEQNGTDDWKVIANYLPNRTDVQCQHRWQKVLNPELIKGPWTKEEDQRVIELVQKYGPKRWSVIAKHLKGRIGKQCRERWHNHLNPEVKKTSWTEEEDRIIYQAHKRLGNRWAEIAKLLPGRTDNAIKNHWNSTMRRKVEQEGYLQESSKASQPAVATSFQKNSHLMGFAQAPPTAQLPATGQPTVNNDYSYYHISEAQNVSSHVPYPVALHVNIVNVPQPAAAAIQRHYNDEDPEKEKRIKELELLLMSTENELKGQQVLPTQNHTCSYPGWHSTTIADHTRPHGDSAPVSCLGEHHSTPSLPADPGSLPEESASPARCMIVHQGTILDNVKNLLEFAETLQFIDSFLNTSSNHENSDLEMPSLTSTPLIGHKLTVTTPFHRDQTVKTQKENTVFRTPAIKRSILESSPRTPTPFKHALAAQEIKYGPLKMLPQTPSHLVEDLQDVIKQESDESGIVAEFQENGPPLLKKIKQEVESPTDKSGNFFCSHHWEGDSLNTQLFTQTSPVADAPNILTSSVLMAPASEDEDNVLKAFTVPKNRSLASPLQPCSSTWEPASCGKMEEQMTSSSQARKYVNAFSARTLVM
Summary of the method: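 HepG2 cells were transiently transfected with cis-regulated multiple reporter transcription units reflecting endogenous Myb activity, then exposed to compound for 24 hours. Reporter mRNA was measured by RT-PCR with capillary electrophoresis; bidirectional fitting versus DMSO baseline.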

[17] = biological target: Oxysterols receptor LXR-beta (Homo sapiens) (UniProt P55055); assay: ATG_LXRb_TRANS: Attagene TRANS-FACTORIAL HepG2 Assay for human Liver X Receptor beta (LXRb) (AID 2282981); conditions: HepG2 Attagene TRANS GAL4-LXRb reporter, mRNA
Sequence of Oxysterols receptor LXR-beta (Homo sapiens) (P55055 whole entry, looked up, the tested form may be a part): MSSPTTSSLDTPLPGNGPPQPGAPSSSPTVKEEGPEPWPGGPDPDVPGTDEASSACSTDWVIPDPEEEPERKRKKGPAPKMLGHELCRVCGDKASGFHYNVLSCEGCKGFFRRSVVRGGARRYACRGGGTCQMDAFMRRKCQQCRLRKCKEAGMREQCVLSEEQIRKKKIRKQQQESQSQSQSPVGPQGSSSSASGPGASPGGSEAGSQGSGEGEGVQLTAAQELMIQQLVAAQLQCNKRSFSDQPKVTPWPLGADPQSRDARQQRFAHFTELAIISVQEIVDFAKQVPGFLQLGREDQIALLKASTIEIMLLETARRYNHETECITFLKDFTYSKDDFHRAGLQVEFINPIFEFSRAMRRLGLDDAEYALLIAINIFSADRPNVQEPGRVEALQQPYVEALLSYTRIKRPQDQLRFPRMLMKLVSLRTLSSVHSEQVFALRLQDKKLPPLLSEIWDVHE
Summary of the method: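 Gain-of-signal mRNA reporter endpoint, DMSO as negative control. Transiently transfected HepG2 cells carrying the NR-Gal4 chimera and GAL4-UAS reporter units were treated 24 h; transcripts quantified by RT-PCR and capillary electrophoresis fluorescence.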

[18] = biological target: Nuclear receptor subfamily 1 group I member 3 (Homo sapiens) (UniProt Q14994); assay: ATG_CAR_TRANS: Attagene TRANS-FACTORIAL HepG2 Assay for human Constitutive Androstane Receptor (CAR) (AID 2282969); conditions: HepG2 Attagene TRANS-FACTORIAL CAR reporter;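 note: activators raise reporter mRNA above DMSO so AC50 marks induction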
Summary of the method: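 HepG2 cells transiently transfected with GAL4-UAS reporter units; TRANS format reads activity of exogenous chimeric NR-Gal4 protein. After 24 h dosing, reporter mRNA quantified by RT-PCR, 6-FAM labelling and capillary electrophoresis; gain of signal fitted against DMSO.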

[19] = ATG_M_32_TRANS: Attagene TRANS-FACTORIAL HepG2 Assay for M32 Transcription Factor (Internal Marker) (AID 2282984); conditions: HepG2 Attagene TRANS M32 internal marker reporter;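 note: transcript level of a background control reporter unit measured by RT-PCR and capillary electrophoresis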
Summary of the method: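 Capillary electrophoresis of 6-FAM-labelled reporter fragments gives the signal; data fitted for gain over DMSO negative control. Source: HepG2 cells bearing transient multiple reporter transcription units, 24 h exposure.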

Measured: AC50

CCC(C)C(=O)OC (stereo unspecified)
inactive: [1] | [2] | [3] | [4] | [5] | [6] | [7] | [8] | [9]

CCC(C)N (stereo unspecified)
inactive: [2] | [3] | [5] | [10] | [8] | [9]

CCCCC1C(=O)N(c2ccccc2)N(c2ccccc2)C1=O
inactive: [1] | [2] | [3] | [11] | [5] | [12] | [13] | [14] | [6] | [7] | [8] | [15] | [16]

CCCCCCCCCC[N+](C)(CCCCCCCCCC)CCC[Si](OC)(OC)OC
active: [5] 18 µM | [16] 15.9 µM
inactive: [1] | [2] | [3] | [12] | [17] | [8] | [15]

CC1=CCC(C(C)C)C=C1 (stereo unspecified)
inactive: [1] | [2] | [11] | [5] | [10] | [17] | [8] | [9] | [15] | [16]

CC1=NN(c2ccc(S(=O)(=O)O)cc2)C(=O)C1N=Nc1ccccc1 (stereo unspecified)
inactive: [2] | [3] | [11] | [5] | [17] | [9] | [15] | [16]

CC=C(C)C(C)=O
inactive: [1] | [2] | [18] | [5] | [13] | [17] | [16]
active: [15] 44.7 µM

CCCC=C(C=O)CC
inactive: [1] | [2] | [11] | [5] | [12] | [17] | [8] | [9] | [15] | [16]

COc1ccc(C(=O)/C(Br)=C\C(=O)O)cc1
inactive: [1] | [11] | [4] | [5] | [14] | [7] | [17] | [8] | [9] | [19] | [15] | [16]

CCCCOCCOCCOC(C)=O
inactive: [1] | [2] | [3] | [11] | [4] | [5] | [12] | [13] | [6] | [17] | [19]
